WRN helicase inh: blocks human WRN helicase. AID 651768. Potency, µM (highest dose often 114 µM), actives largely listed as inhibitors. WRN helicase unwinding, fluorescent forked duplex, kinetic. actives 0.46% (n = 360,000). Q14191; also: nearly all actives have a fitted effect of over 55% in size
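Enzyme (20 nM final) and test compound sit together 15 min at room temperature before substrate addition. Substrate is a single-forked duplex oligonucleotide (100 nM) labelled with fluorophore and quencher, with 2 mM ATP; helicase unwinding raises red fluorescence, read kinetically.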
POLK inh: inhibitors of human DNA polymerase kappa; actives 0.53% (n = 400,000); purified Pol kappa, fluorescent DNA synthesis assay, 10 min; Q9UBT6; AID 588579; Potency, µM (top dose mostly 107 µM), most hits filed as inhibitors
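50 nM final substrate added after 15 min RT preincubation of 10 nM Pol kappa with compound; fluorescence read at 0 and 10 min.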
POLH inh: DNA polymerase eta (human) inhibition; recombinant Pol eta, fluorescent DNA replication assay; AID 588591; Potency, µM (series often up to 114 µM), actives largely listed as inhibitors; actives 1.2% (n = 390,000); Q9Y253
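Pol eta at 10 nM preincubated with compounds 15 min at room temperature; reaction started with fluorescent substrate (50 nM final) and read kinetically at 0 and 10 min.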
PI5P4K alpha inh: PI5P4K alpha (human) kinase inhibition; P48426; PI5P4Kalpha enzyme, ADP-Glo luminescence, 60 min; active compounds read low; max response, %; actives 1.2% (n = 330,000); AID 652105; active = max response of -50% or lower; inconclusive = between -30% and -50%; inactive = -30% or higher; also: value at the top dose of about 77 µM
Target sequence (P48426 whole entry, looked up): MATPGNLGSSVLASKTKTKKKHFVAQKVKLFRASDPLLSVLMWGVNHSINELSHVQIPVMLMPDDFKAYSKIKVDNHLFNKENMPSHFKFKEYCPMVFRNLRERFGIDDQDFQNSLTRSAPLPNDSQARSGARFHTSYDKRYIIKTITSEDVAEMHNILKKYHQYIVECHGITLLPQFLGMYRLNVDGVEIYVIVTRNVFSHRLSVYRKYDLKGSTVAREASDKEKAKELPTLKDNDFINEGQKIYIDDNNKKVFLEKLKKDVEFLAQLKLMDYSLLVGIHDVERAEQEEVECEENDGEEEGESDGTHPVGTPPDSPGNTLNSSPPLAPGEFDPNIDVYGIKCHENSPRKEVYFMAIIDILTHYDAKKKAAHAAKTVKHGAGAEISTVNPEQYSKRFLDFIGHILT
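ADP-Glo luminescence end-point after a 60 min room-temperature kinase reaction. PI5P4Kalpha and substrate in HEPES pH 7.4 buffer with EGTA, 0.1% CHAPS and 5% DMSO; ATP at 5 microM final.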
Pol beta inh: blocks human DNA polymerase beta activity; P06746; Potency, µM (doses to about 114 µM), most hits filed as inhibitors; Pol beta primer extension/strand displacement, fluorescence kinetic; AID 485314; actives 1.3% (n = 340,000)
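Homogeneous kinetic assay of primer extension and strand displacement by 10 nM Pol beta, preincubated 15 min at room temperature with compound before 50 nM substrate (final) was added. Read at 0 and 10 min; four-parameter Hill fit.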
Pol iota inh: inhibitors of human DNA polymerase iota; Pol iota fluorescent replication assay, 10 min; actives 1% (n = 390,000); Q9UNA4; AID 588590; Potency, µM (doses to about 115 µM), actives largely listed as inhibitors
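Fluorescent replication assay read twice, at 0 min and 10 min after adding 50 nM (final) substrate. Enzyme (10 nM) and compounds were first incubated 15 min at room temperature; enzyme-free buffer wells were negative controls.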
Each line names hits and unclear results; the compound was inactive in the other large screens; ! = not confirmed by another sample. Rows were chosen to be rich in hits. Some 2.8% of all compounds tested hit in one or more screens of this group. Unless noted, calls follow the shape of the dose curve; as a rule, active = well fitted curve in the direction sought with a large enough effect; inconclusive = small, poorly fitted or top-dose-only effect, or another doubt; inactive = no such curve, though single readings can be large; an effect the other way counts as inactive or inconclusive.

Cc1ccc(C(=O)Nc2cccc(C(F)(F)F)c2)cc1NC(=O)c1nccn1C	Pol beta inh 39.8µM, Pol iota inh inconclusive
Oc1[nH]c2ccc(Br)cc2c1N=NC(=S)N1CCOCC1	PI5P4K alpha inh -53.9
CSc1nc(O)c(C(c2ccc(F)cc2)c2c(O)nc(SC)[nH]c2=O)c(=O)[nH]1	none (no result: Pol beta inh)
CC(C)(C)NC(=O)C(c1ccnc2ccccc12)n1c(=O)c(-c2ccco2)nc2ccccc21 (centres undefined)	PI5P4K alpha inh inconclusive (no result: POLK inh, POLH inh, Pol beta inh, Pol iota inh)
CCCCCCc1cc2cc(-c3nnc(-c4cc(OC)c(OC)c(OC)c4)o3)c(=O)oc2cc1O	POLH inh inconclusive (no result: PI5P4K alpha inh)
CCN1CCN(Cc2ccc(NC(=O)c3cc(NC(=O)C(=O)c4c[nH]c5ccccc45)cc(OC)c3)cc2C(F)(F)F)CC1	PI5P4K alpha inh -63!, Pol iota inh inconclusive
CC(=O)c1ccc(S(=O)(=O)N2CCNC(=O)C2)cc1	POLH inh 22µM, PI5P4K alpha inh inconclusive, Pol iota inh inconclusive (no result: Pol beta inh)
COc1cc(/C=C2/SC(=Nc3ccc(O)cc3)NC2=O)ccc1O	WRN helicase inh 50µM, POLK inh inconclusive, POLH inh 32µM, PI5P4K alpha inh -90, Pol beta inh 20µM, Pol iota inh inconclusive
[C-]#[N+][C@H](O[C@@H]1O[C@H](CO)[C@@H](O)[C@H](O)[C@H]1O)c1ccccc1	none (no result: Pol beta inh)
C/C(=N\NC(=O)c1ccc(F)cc1)c1ccc(N2CCOCC2)cc1	none
O=C(NCCc1ccccc1)c1nn(-c2ccc(F)cc2)nc1CO	none (no result: WRN helicase inh, PI5P4K alpha inh)
Cn1c(CSCc2ccccc2)nnc1SCC(=O)Nc1nccs1	none
Cc1cc(C)cc(NC2=C(N)C(=O)c3ccccc3C2=O)c1	Pol iota inh 7.94µM
CC(C(=O)NCc1ccccc1)n1ccc2cc(S(=O)(=O)N3CCCC3)ccc21 (centres undefined)	none (no result: WRN helicase inh, PI5P4K alpha inh)
CSc1nc(O)c(C(c2ccccc2)c2c(O)nc(SC)[nH]c2=O)c(=O)[nH]1	PI5P4K alpha inh -52.9
COc1ccc(C(=O)/C=C/Nc2ccc(S(N)(=O)=O)cc2)cc1OC	Pol iota inh inconclusive
CCc1nnc(NC(=O)CSc2nc3[nH]c(=O)cc(O)c3s2)s1	POLK inh inconclusive, POLH inh inconclusive, Pol iota inh inconclusive (no result: Pol beta inh)
Cc1cc(NS(=O)(=O)c2ccc(NC(=O)CSc3nc4sc(C(=O)O)c(C)c4c(=O)[nH]3)cc2)no1	PI5P4K alpha inh -81
O=C(CSc1ncnc2scc(-c3ccccc3)c12)Nc1ccc(C(=O)O)cc1	PI5P4K alpha inh -85
O=S(=O)(c1ccccc1)N1N=C(c2ccccc2)CC1c1ccccc1 (centres undefined)	none
CCCCN(CCCC)CCNC(=O)Cn1nc(CC)n2c(cc3sc(C)cc32)c1=O	Pol iota inh 25µM (no result: WRN helicase inh, PI5P4K alpha inh)
O=C(Nc1cccc(N=Cc2cc(Br)cc(Br)c2O)c1)c1ccco1	WRN helicase inh inconclusive, POLH inh inconclusive, PI5P4K alpha inh -59, Pol iota inh 89µM
Cc1coc2cc3oc(=O)c(CCC(=O)NCCN4CCOCC4)c(C)c3cc12	POLK inh inconclusive, Pol iota inh 89µM
CC(C)CC(C(=O)Nc1oc(-c2ccco2)c(-c2ccco2)c1C#N)N1C(=O)c2ccccc2C1=O (centres undefined)	WRN helicase inh inconclusive, POLK inh inconclusive, POLH inh 20µM, Pol beta inh 32µM, Pol iota inh inconclusive
Oc1ccccc1/C=N/n1c(-c2ccccc2)n[nH]c1=S	none
O=C(CN1C(=O)/C(=C/c2cccc(Br)c2)SC1=S)NCCCN1CCOCC1	WRN helicase inh 79.4µM, POLH inh inconclusive, Pol iota inh inconclusive
Cc1ccc2c(c1)N(C(C)C(=O)NCc1ccc3c(c1)OCO3)C(=O)CO2 (centres undefined)	none
Cc1ccc(NC(=S)NNc2ccc([N+](=O)[O-])cc2S(=O)(=O)Nc2ccccc2C(=O)O)cc1C	WRN helicase inh inconclusive, POLH inh 28µM, PI5P4K alpha inh -73, Pol beta inh inconclusive
Cc1ccc2occ(C3N[C@H](C(=O)O)CS3)c(=O)c2c1 (some centres undefined)	POLH inh inconclusive, PI5P4K alpha inh inconclusive, Pol iota inh 10µM
c1ccc(-c2csc3ncnc(N4CCN(Cc5ccc6c(c5)OCO6)CC4)c23)cc1	none
COCCC(=O)NC1CCCc2c1cnn2-c1cccc(C)c1C (centres undefined)	none
Clc1ccc2c(N/N=C/c3ccc(Br)cc3)ccnc2c1	PI5P4K alpha inh -73
COc1cc(NC(=O)CN2C(=O)C(=O)N(CC(C)C)C2=O)cc(OC)c1	none (no result: Pol beta inh)
COc1ccc(N=Cc2ccccc2O)cc1	none (no result: Pol beta inh)
O=c1cc(-c2ccc(O)cc2)oc2c(C3OCC(O)C(O)C3O)c(O)c(C3OC(CO)C(O)C(O)C3O)c(O)c12 (centres undefined)	POLK inh 50µM, POLH inh 7.9µM, Pol beta inh 18µM, Pol iota inh inconclusive
CC(C)(C)C(=O)N(Cc1ccc(Cl)cc1)c1cnccn1	POLH inh inconclusive
COc1ccc2nc(C)cc(SCC(=O)N/N=C/c3cccc4ccccc34)c2c1	POLH inh inconclusive (no result: PI5P4K alpha inh)
Cc1c(C(=O)O)c(O)cc2c1C(=O)c1c(O)c([C@H]3O[C@H](CO)[C@@H](O)[C@H](O)[C@H]3O)c(O)c(O)c1C2=O	POLK inh 3.2µM, Pol iota inh 79µM (no result: WRN helicase inh, POLH inh, PI5P4K alpha inh, Pol beta inh)
CCc1ccc(-c2ccc(SCC(=O)Nc3nnc(C)s3)nn2)cc1	WRN helicase inh inconclusive, Pol beta inh 40µM
O=C(O)c1ccccc1C(=O)Nc1n[nH]c(=S)s1	Pol beta inh 22µM (no result: PI5P4K alpha inh)
Cc1cc2c(C)nc(N/N=C/c3ccc(F)cc3)nc2o1	Pol beta inh inconclusive
COc1ccccc1NC(=O)COc1ccc(/C=N/NC(=O)c2cccnc2)cc1	none
Cc1oc(-c2cccc(Cl)c2)nc1CN1CCCC(C(=O)N2CCN(c3ccc(F)cc3)CC2)C1 (centres undefined)	none (no result: WRN helicase inh, PI5P4K alpha inh)
COc1ccc(CCNC(=O)c2ccc3nc(-c4ccco4)c(-c4ccco4)nc3c2)cc1OC	WRN helicase inh 35.5µM, POLK inh 44.7µM, POLH inh 79.4µM, PI5P4K alpha inh -54.7, Pol beta inh 35.5µM, Pol iota inh 12.6µM
CCOc1cc(N2CCOCC2)c(OCC)cc1NC(=O)c1cc(S(=O)(=O)N2CCOCC2)ccc1Cl	none (no result: Pol beta inh)
O=S1(=O)CCO[C@H]2CCCC[C@@H]2N1Cc1ccc(Cl)cc1	none (no result: WRN helicase inh, POLH inh, PI5P4K alpha inh, Pol beta inh)
CC[C@]12c3[nH]c4cc(-c5ccco5)ccc4c3CCN1C(=O)[C@@H](CC(=O)NCCCOC)C[C@@H]2C(=O)N1CCN(C(=O)c2ccco2)CC1	PI5P4K alpha inh inconclusive, Pol iota inh inconclusive (no result: Pol beta inh)
O=C(Cl)CCCCCCCC(=O)Cl	none (no result: WRN helicase inh, POLH inh, PI5P4K alpha inh, Pol beta inh, Pol iota inh)
O=C(/C=C/c1ccco1)Nc1cc(Cl)ccc1C(=O)O	POLK inh inconclusive, POLH inh 10µM, PI5P4K alpha inh inconclusive, Pol beta inh 22.4µM, Pol iota inh inconclusive
CNc1ccccc1C(=O)OCC(=O)N1CCc2ccccc2C1	none (no result: POLK inh, Pol beta inh, Pol iota inh)
COc1ccc2c(c1)c1c(c(=O)n(-c3cccc(C)c3)c(=O)n1Cc1cccc(Cl)c1)n2C	none (no result: WRN helicase inh, PI5P4K alpha inh)
COc1ccc(N2CCN(C(=O)Cn3cnc4sc(C)c(S(=O)(=O)N5CCCCC5)c4c3=O)CC2)cc1	none (no result: WRN helicase inh, PI5P4K alpha inh)
